Hits are enriched below; roughly 3.2% of the tested compounds scored in any of these assays.
USP2a block: qHTS Assay for Inhibitors of Ubiquitin-specific Protease USP2a Using CHOP2 as the Reporter | AID 463254, 2010 | USP2 core, Ub-CHOP2 coupled fluorogenic reporter, 485/531 | Potency, µM (doses to about 38.3 µM), without a hit: at the highest dose activity change, negative = inhibition, hits mostly inhibitors | hit rate 0.01% among 330,000;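 further: potency means the concentration at half of the fitted maximal effect; plate controls were DMSO wells for no effect and full inhibition by NEM control for full effect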
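Deubiquitinase activity read as fluorescence (485/531 nm) after Ub-CHOP2 cleavage activates the enterokinase reporter on its substrate; USP2 core 10nM, Ub-CHOP2 and substrate 25nM each, 30min compound preincubation then 60min RT; data normalized to NEM, curves fitted.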
GALK inh: qHTS Assay for Inhibitors of Human Galactokinase (GALK); P51570; Purified GALK, Kinase-Glo residual ATP luminescence; Potency, µM (highest dose often 57.5 µM), inactives show at the highest dose activity change, negative = inhibition, usual class: inhibitors; hit rate 0.007% among 270,000; AID 1868, 2009; further: potency means the concentration at half of the fitted maximal effect
Target sequence (P51570 whole entry, looked up): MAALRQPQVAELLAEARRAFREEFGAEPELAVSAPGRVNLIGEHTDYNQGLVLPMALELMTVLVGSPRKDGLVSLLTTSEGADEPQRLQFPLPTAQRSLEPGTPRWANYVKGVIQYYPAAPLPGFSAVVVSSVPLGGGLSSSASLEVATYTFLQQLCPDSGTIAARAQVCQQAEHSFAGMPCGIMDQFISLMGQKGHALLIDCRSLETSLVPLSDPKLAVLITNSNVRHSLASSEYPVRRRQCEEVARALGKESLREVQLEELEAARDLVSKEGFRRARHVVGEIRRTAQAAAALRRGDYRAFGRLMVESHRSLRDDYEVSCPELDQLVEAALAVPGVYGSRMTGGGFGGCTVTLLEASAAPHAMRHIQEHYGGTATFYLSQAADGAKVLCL
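Galactose (100 uM) and ATP (35 uM) were turned over by 5 nM GALK for 1 h at RT. Kinase-Glo Plus then converted the remaining ATP into a luminescent signal.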
USP1-UAF1 inh: Inhibitors of USP1/UAF1: Primary Screen; Ubiquitin carboxyl-terminal hydrolase 1 (Homo sapiens), O94782; recombinant USP1/UAF1, Ub-Rhodamine cleavage fluorescence; Potency, µM (highest dose often 57.1 µM), inactives show top-dose activity change, negative = inhibition, most hits filed as inhibitors; hit rate 0.23% among 390,000; further: potency means the concentration at half of the fitted maximal effect; nearly all actives have a fitted effect of over 60% in size
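1 nM enzyme complex + cpd, 15 min RT; start with Ub-Rho 150nM final; kinetic fluorescence ex 480/em 540, 6 reads q60 s. Buffer 50mM HEPES pH 7.8, 0.5mM EDTA, 0.1 mg/ml BSA, 1mM TCEP, 0.01% Tween-20.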
VDR inhibitor: Inhibitors of the vitamin D receptor (VDR): qHTS; Vitamin D3 receptor (Homo sapiens), P11473; VDR-SRC2-3 peptide fluorescence polarization, 2 h; Potency, µM, without a hit: max response, negative = inhibition, actives largely listed as inhibitors; hit rate 0.93% among 400,000; AID 504847, 2011; further: potency means the concentration at half of the fitted maximal effect
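VDR–SRC2-3 interaction, FP format. Cmpds 23 nl via pintool, brief spin, 2 h ambient incubation.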
PLK1 PBD inh: qHTS for Inhibitors of PLK1-PDB (polo-like kinase 1 - polo-box domain): Primary Screen | hit rate 2.8% among 360,000 | Potency, µM, for inactives: max response, negative = inhibition, hits mostly inhibitors | Plk1 PBD binding of FITC phosphopeptide, fluorescence polarization; further: potency means the concentration at half of the fitted maximal effect; series mostly up to about 57 µM; nearly all actives have a fitted effect of over 65% in size
Coupling enz: qHTS Assay for Inhibitors of Fructose-1,6-bisphosphate Aldolase from Giardia Lamblia: Coupling assay counterscreen. coupling enzyme system counterscreen, AmpLite Red fluorescence. activity change, negative = inhibition, % at 58.2 µM, hits read low. hit rate 0.67% among 290,000. AID 2472, 2010; in the data active means activity change below about -30%
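Final compound at 57.5 uM, incubated 10 min at RT with coupling enzyme reagent (glyceraldehyde-3-phosphate), then 20 min with substrate and AmpLite Red detection. Fluorescence read at 525/598 nm; tests interference with the coupling assay, not aldolase inhibition.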
The depositor's hits bear a star. Unless noted, the call rests on the fitted dose curve; in most records, active means well fitted curve in the direction sought with a large enough effect; inconclusive means small, poorly fitted or top-dose-only effect, or another doubt; inactive means no such curve, though single readings can be large; an effect the other way counts as inactive or inconclusive. Unless noted, on the % scale 0 is the no-effect control and ±100 the full control effect.

`O=c1nc2sc3ccccc3n2c(=O)n1-c1ccc(Cl)cc1` gave USP2a block 1%, GALK inh -2%, USP1-UAF1 inh -3%, VDR inhibitor 5%, PLK1 PBD inh -2% and Coupling enz -2.
Cc1cc(C)c2nc(NC(=O)c3ccc(S(=O)(=O)N4CCCC4)cc3)sc2c1 was read as USP1-UAF1 inh -14% and VDR inhibitor -3%.
`O=C(Nc1ccc2nc3n(c(=O)c2c1)CCCCC3)C(=O)N1CCN(c2ccccc2F)CC1` gave USP2a block -2%, GALK inh -4%, USP1-UAF1 inh -22%, VDR inhibitor inconclusive, PLK1 PBD inh 30µM* and Coupling enz 4.
Screening CN(C)S(=O)(=O)c1ccc(C(=O)Oc2cc(=O)[nH]c3ccccc23)cc1 returned USP2a block -1%, GALK inh 5%, USP1-UAF1 inh -10%, VDR inhibitor -13%, PLK1 PBD inh 8.4µM* and Coupling enz 2.
`c1ccc(-c2ccc3c(c2)c2c4n3CCN=C4CCC2)cc1` gave USP2a block -7%, GALK inh 0%, USP1-UAF1 inh -5%, VDR inhibitor 14%, PLK1 PBD inh 30µM* and Coupling enz 1.
For CCOC(=O)C1CCCN(C2=NC(=O)/C(=C/c3ccc(O)c(OCC)c3)S2)C1 (stereo unspecified) the results were USP2a block 4%, GALK inh -3%, USP1-UAF1 inh -24%, VDR inhibitor -1%, PLK1 PBD inh 43% and Coupling enz 4.
`CC1=NOC2(C1)N(C)c1ccccc1C2(C)C` (stereo unspecified) gave USP2a block -3%, GALK inh -2%, USP1-UAF1 inh -4%, VDR inhibitor 3%, PLK1 PBD inh -7% and Coupling enz -1.
Screening CCOC(=O)c1c(NC(=O)CSc2ncccn2)sc2c1CCN(Cc1ccccc1)C2 returned USP2a block -4%, GALK inh -2%, USP1-UAF1 inh inconclusive, VDR inhibitor -11%, PLK1 PBD inh 24µM* and Coupling enz -3.
For NC(=O)C1CCN(c2ccc3c(c2)S(=O)(=O)c2ccccc2C3=O)CC1 the results were USP1-UAF1 inh inconclusive, VDR inhibitor 1% and PLK1 PBD inh -7%.
Screening COc1ccc(NC(=O)CSc2nc(-c3ccco3)cc(C(F)(F)F)n2)c(OC)c1 returned USP1-UAF1 inh -24% and VDR inhibitor 2%.
`CCOC(=O)CSc1c(-c2ccc(Cl)cc2)[nH]c2ccccc12` gave USP2a block 4%, GALK inh 0%, USP1-UAF1 inh inconclusive, VDR inhibitor inconclusive, PLK1 PBD inh 6µM* and Coupling enz -11.
`CSCCC(NC(N)=O)C(=O)Nc1ccc2ccccc2c1` (stereo unspecified) gave USP2a block 2%, GALK inh 3%, USP1-UAF1 inh -5%, VDR inhibitor 4%, PLK1 PBD inh -5% and Coupling enz 2.
For O=C(Cn1c(NCCO)nc2ccccc21)N1CCN(Cc2ccccc2)CC1 the results were USP2a block 2%, GALK inh -2%, USP1-UAF1 inh inconclusive, VDR inhibitor -2%, PLK1 PBD inh 4% and Coupling enz 0.
Screening O=C(O)c1ccc(-c2ccc(-c3ccccc3)cc2)s1 returned USP2a block 0%, GALK inh 0% and Coupling enz 16.
`CC(=O)N/N=C/c1cc(C(C)(C)C)cc(/C=N/NC(C)=O)c1O` gave USP2a block inconclusive, GALK inh 4%, USP1-UAF1 inh -20%, VDR inhibitor 10%, PLK1 PBD inh 21µM* and Coupling enz -2.
CC(=O)Nc1ccc(OCC(O)CN2CCN(c3ccc(C)c(Cl)c3)CC2)cc1 (stereo unspecified) was read as USP2a block -2%, GALK inh 1%, USP1-UAF1 inh -3%, VDR inhibitor -3%, PLK1 PBD inh -5% and Coupling enz -1.
CCc1ccc(OCC(=O)N2CCc3ccccc32)cc1 was read as USP2a block 3%, GALK inh -2%, USP1-UAF1 inh -22%, VDR inhibitor -9%, PLK1 PBD inh -6% and Coupling enz -5.
Screening O=C(CCl)N1CCCC1c1ccc2c(c1)OCCO2 (stereo unspecified) returned USP2a block 3%, GALK inh 0%, USP1-UAF1 inh -20%, VDR inhibitor inconclusive, PLK1 PBD inh 27µM* and Coupling enz -5.
`O=C(CCN1CCC(c2ccccc2)C1)c1ccc2c(c1)OCCO2` (stereo unspecified) gave USP2a block -6%, GALK inh 0%, USP1-UAF1 inh 16%, VDR inhibitor 14µM*, PLK1 PBD inh 6µM* and Coupling enz 1.
Screening COc1ccc(-c2ocnc2C(=O)N2CCN(C(c3ccccc3)c3ccccc3)CC2)cc1 returned USP2a block -10%, GALK inh 0%, USP1-UAF1 inh -17%, VDR inhibitor -1%, PLK1 PBD inh -3% and Coupling enz 3.
`Cc1nc(C)c(-c2csc(Nc3ccc(O)cc3C)n2)s1` gave USP2a block 1%, GALK inh -1%, USP1-UAF1 inh -12%, VDR inhibitor -22%, PLK1 PBD inh 27µM* and Coupling enz 1.
For CCOC(=O)c1cn2ccc(C)cc2n1 the results were USP2a block 3%, GALK inh 6%, USP1-UAF1 inh -15%, VDR inhibitor -15%, PLK1 PBD inh 27µM* and Coupling enz 1.
`O=C1N[C@@H](Cc2c[nH]c3ccccc23)COC(=O)[C@H](Cc2ccc(F)cc2)C/C=C\C[C@H]1CC(=O)N(CCO)Cc1ccccc1` gave USP2a block -4%, USP1-UAF1 inh -10%, VDR inhibitor 6% and PLK1 PBD inh -11%.
`COc1ccc(N2CCN(C(=O)c3cccc(Br)c3)CC2)c([N+](=O)[O-])c1` gave USP2a block -2%, GALK inh -2%, USP1-UAF1 inh -17%, VDR inhibitor inconclusive, PLK1 PBD inh 27µM* and Coupling enz 0.
Screening CN(C)Cc1nc2ccccc2c(=O)n1Cc1nc(-c2cc3ccccc3o2)cs1 returned USP2a block -2%, GALK inh -1%, USP1-UAF1 inh -14%, VDR inhibitor inconclusive, PLK1 PBD inh 19µM* and Coupling enz 0.
CC1=C(CCC(=O)O)c2cc3nc(cc4[nH]c(cc5[nH]c(cc1n2)c(C)c5C(C)O)c(C)c4C(C)O)C(C)=C3CCC(=O)O (stereo unspecified) was read as VDR inhibitor 18µM* and Coupling enz -8.
For Cc1cccc(C)c1NC(=O)CCCCCNS(=O)(=O)c1ccccc1 the results were USP2a block 0%, GALK inh 2%, USP1-UAF1 inh -11%, VDR inhibitor -6%, PLK1 PBD inh 24µM* and Coupling enz -2.

Screening results: PubChem, National Center for Advancing Translational Sciences (NCATS)
